In PubChem BioAssay AID1159580 (chemical genetic matrix, 2015):
In all, about 5,500 compounds went through this assay and about 2,000 (36%) were called active. Another 18% or so got no clear call; they are omitted. No stated cut-off is given here; in the data, active means normalized growth mostly below about 0.91 (no sharp cut-off); inconclusive means no clear call, values can overlap the other calls; inactive means mostly above about 0.92. The list shows a part of the results.

Experiment: chemical genetic growth profiling, strain panel (AID 1159580);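 further: tested at 20 µM; growth read once vehicle control cultures reached saturation at 30 °C; 1 = growth at the plate median or of vehicle wells; lower values mean less growth of the strain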
Conditions: S. cerevisiae deletion strains, growth OD
[1] = locus YDL101C, strain DUN1, hits give low values
[2] = locus YHR030C, strain SLT2, hits give low values

Measured: normalized growth

Clc1ccc(CSc2nccn2-c2cc(Cl)ccc2Cl)cc1
inactive: locus YAR019C, strain CDC15, hits give low values 0.969 | locus YBL105C, strain PKC1, hits give low values 0.964 | locus YBR135W, strain CKS1, hits give low values 0.96 | locus YBR136W, strain MEC1, hits give low values 0.951 | locus YBR160W, strain CDC28, hits give low values 0.963 | locus YDL017W, strain CDC7, hits give low values 0.969 | locus YDL028C, strain MPS1, hits give low values 0.949 | [1] 0.97 | locus YDL108W, strain KIN28, hits give low values 0.937 | locus YDL132W, strain cdc53, hits give low values 0.978 | locus YDL214C, strain PRR2, hits give low values 0.888 | locus YDR052C, strain DBF4, hits give low values 0.962 | locus YDR054C, strain cdc34, hits give low values 0.946 | locus YDR226W, strain ADK1, hits give low values 0.954 | locus YDR477W, strain SNF1, hits give low values 0.888 | locus YER123W, strain YCK3, hits give low values 0.784 | locus YER133W, strain GLC7, hits give low values 0.884 | locus YFL009W, strain cdc4, hits give low values 0.951 | locus YFL029C, strain CAK1, hits give low values 0.965 | locus YFR003C, strain YPI1, hits give low values 0.958 | locus YFR019W, strain FAB1, hits give low values 0.909 | locus YFR028C, strain CDC14, hits give low values 0.961 | locus YGR040W, strain KSS1, hits give low values 0.872 | locus YGR052W, strain FMP48, hits give low values 0.946 | locus YGR092W, strain DBF2, hits give low values 0.801 | locus YHR079C, strain IRE1, hits give low values 0.88 | locus YHR082C, strain KSP1, hits give low values 0.951 | locus YHR205W, strain SCH9, hits give low values 0.893 | locus YIL147C, strain SLN1, hits give low values 0.953 | locus YJL095W, strain BCK1, hits give low values 0.886 | locus YJL128C, strain PBS2, hits give low values 0.987 | locus YJL157C, strain FAR1, hits give low values 0.867 | locus YJR016C, strain ILV3, hits give low values 0.963 | locus YJR066W, strain TOR1 (second series), hits give low values 0.829 | locus YJR066W, strain TOR1, hits give low values 0.948 | locus YKL048C, strain ELM1, hits give low values 0.927 | locus YKL067W, strain YNK1, hits give low values 0.894 | locus YKL101W, strain HSL1, hits give low values 0.887 | locus YKL193C, strain SDS22, hits give low values 0.961 | locus YKL203C, strain TOR2, hits give low values 0.915 | locus YLR113W, strain HOG1, hits give low values 0.884 | locus YLR133W, strain CKI1, hits give low values 0.886 | locus YLR403W, strain SFP1, hits give low values 0.832 | locus YML070W, strain DAK1, hits give low values 0.872 | locus YMR001C, strain CDC5, hits give low values 0.964 | locus YMR205C, strain PFK2 (second series), hits give low values 0.879 | locus YMR277W, strain FCP1, hits give low values 0.958 | locus YNL006W, strain LST8, hits give low values 0.961 | locus YNL020C, strain ARK1, hits give low values 0.859 | locus YNL161W, strain CBK1, hits give low values 0.964 | locus YNL183C, strain NPR1, hits give low values 0.909 | locus YNL207W, strain RIO2, hits give low values 0.965 | locus YNL222W, strain SSU72, hits give low values 0.961 | locus YNL307C, strain MCK1 (second series), hits give low values 0.879 | locus YOL078W, strain AVO1, hits give low values 0.962 | locus YOL136C, strain PFK27, hits give low values 0.872 | locus YOR061W, strain CKA2, hits give low values 0.817 | locus YOR119C, strain RIO1, hits give low values 0.856 | locus YOR231W, strain MKK1, hits give low values 0.868 | locus YOR329C, strain SCD5, hits give low values 0.967 | locus YPL031C, strain PHO85, hits give low values 0.866 | locus YPL153C, strain RAD53, hits give low values 0.847 | locus YPL204W, strain HRR25, hits give low values 0.86 | locus YPL209C, strain IPL1, hits give low values 0.96 | locus YPL256C, strain CLN2, hits give low values 0.977 | locus YPR025C, strain CCL1, hits give low values 0.964 | locus YPR106W, strain ISR1, hits give low values 0.978 | locus YPR111W, strain DBF20, hits give low values 0.976 | strain NNK1, hits give low values 0.974 | strain TSCII, hits give low values 0.962
active: [2] 0.69

Nc1ncnc(SCc2ccc(Cl)cc2)n1
inactive: locus YAL013W, strain DEP1, hits give low values 0.984 | locus YBR229C, strain ROT2, hits give low values 1.01 | locus YCL061C, strain MRC1, hits give low values 1.02 | [1] 0.988 | locus YDR150W, strain NUM1, hits give low values 1.04 | locus YEL061C, strain CIN8, hits give low values 0.968 | locus YGR078C, strain PAC10, hits give low values 1 | [2] 1.08 | locus YHR087W, strain rtc3, hits give low values 1 | locus YJR043C, strain POL32, hits give low values 0.999 | locus YJR075W, strain HOC1, hits give low values 1.01 | locus YLR039C, strain RIC1, hits give low values 0.835 | locus YLR058C, strain SHM2 (second series), hits give low values 0.999 | locus YLR085C, strain ARP6, hits give low values 0.994 | locus YLR262C, strain YPT6, hits give low values 0.988 | locus YML094W, strain GIM5, hits give low values 0.992 | locus YMR219W, strain ESC1, hits give low values 0.996 | locus YMR263W, strain SAP30, hits give low values 0.989 | locus YMR307W, strain GAS1, hits give low values 0.995 | locus YNL153C, strain GIM3, hits give low values 1.01 | locus YNL298W, strain CLA4 (second series), hits give low values 0.98 | locus YNL322C, strain KRE1, hits give low values 0.987 | locus YNR030W, strain Alg12, hits give low values 1.02 | locus YPL055C, strain LGE1, hits give low values 1.01 | locus YPL241C, strain CIN2, hits give low values 0.993 | locus YPR135W, strain CTF4, hits give low values 1.14
